From PubChem BioAssay
MgrA-DNA mod = alters Staphylococcus aureus MgrA binding to DNA; fluorescence polarization; inhibition, % (concentration not given with the values); 0.13% of 84,000 active; AID 602314; in the data active means inhibition above about 30%, passing the limit was not always enough;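 further: higher means less MgrA bound to DNA so lower polarization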
Large screens that a line does not name were inactive. Shown is part of a subset that was picked to be rich in hits.

CC(C)C(=O)Nc1ccc(N2CCN(C)CC2)cc1	none
FC(F)(F)c1cnc(N2CCNCC2)c(Cl)c1	none
CN(C)CCSc1nc2ccccc2c(=O)n1-c1ccccc1	none
CC[n+]1c(-c2ccccc2)c2cc(N)ccc2c2ccc(N)cc21	MgrA-DNA mod 57.5
C=CCN1C(=O)/C(=C/c2ccco2)C(=O)NC1=S	none
O=C1NC(=S)N(c2ccc(Br)cc2)C(=O)/C1=C\c1ccc(-c2ccccc2C(=O)O)o1	none
CC12CC(c3ccccc3O1)C(C(=O)O)C(=O)N2CCc1ccc(S(N)(=O)=O)cc1 (stereo not given)	none
c1ccc2cc(CN3CCN(c4cccc5[nH]ccc45)CC3)ccc2c1	none
O=C1NC(=S)NC(=O)C1=Cc1ccc(Cl)cc1	none
CN1C(=O)/C(=C/c2ccc(I)o2)C(=O)NC1=S	MgrA-DNA mod 98.0
